Bioassay records: PubChem BioAssay, National Center for Advancing Translational Sciences (NCATS)
Sampled rows, rich in hits. Any-hit rate of the full collection: about 6.5%.
Giardia kill: Giardia lamblia killing; Giardia lamblia trophozoite viability; activity change, % at 7.66 µM, hits read low; actives 0.15% (n = 340,000); AID 540267; in the data active means activity change below about -80%; inconclusive means between about -30% and that limit;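 further: parasites exposed to compound for two days anaerobically before the ATP read; on the % scale 0 is the no-effect control and ±100 the full control effect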
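Luminescence from cellular ATP indicates surviving trophozoites (100 cells/well) following 48 hrs anaerobic compound treatment at 37 deg C; signal develops 15-30 min at room temperature.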
IL1B secr inh: blocks inflammasome-driven IL-1 beta release; THP-1 LPS/ATP IL-1B secretion, AlphaLISA, 16 h; stronger effect = lower value; AID 743279; actives 4.7% (n = 360,000); activity change, % at 57.5 µM; in the data active means activity change below about -50%; inconclusive means mostly about -30% to -49%; further: on the % scale 0 is the no-effect control and ±100 the full control effect
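THP-1 cells pretreated 1 hr with compounds (up to 57.5 uM final), then stimulated with LPS (250 ng/mL final) plus ATP (1.25 mM final); secreted IL-1B measured by AlphaLISA after 16 hr, decreased signal indicating inhibition.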
HepG2 tox: HepG2 cytotoxicity, counter-screen for TGF-b inhibitors. Potency, µM (series often up to 46.1 µM), without a hit: at the highest dose activity change, negative = cytotoxicity, actives largely listed as cytotoxic. AID 588856. HepG2 CAGA-GFP viability, ATP luminescence, 18 h. actives 0.76% (n = 410,000); further: potency means the concentration at half of the fitted maximal effect
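CellTiter-Glo luminescence gave cytotoxicity after 18 hours at 37 degrees C. The cells were HepG2 CAGA-GFP in 1% FBS DMEM, stimulated with 500 pg/mL TGF-beta after compound addition. %Activity was normalised to no-cell wells (complete cell-killing) and DMSO (no toxicity), and curves were fitted and classified.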
TGFb inhibitor: TGF-b pathway inhibition | HepG2 CAGA-GFP TGF-b/SMAD3 reporter, GFP fluorescence, 18 h; TGF-beta stimulated, 500 pg/mL final | actives 1.2% (n = 410,000) | Potency, µM (top dose mostly 46.1 µM), without a hit: at the highest dose activity, negative = inhibition, usual class: inhibitors; further: potency means the concentration at half of the fitted maximal effect; on the % scale 0 is the no-effect control and ±100 the full control effect; nearly all actives have a fitted effect of over 65% in size
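TGF-beta reporter screen: HEPG2 CAGA-GFP, 1% FBS, 500 pg/mL TGF-beta final, 18 h; per-cell GFP summed per well; curves fitted and categorized by class.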
HT1080 IDH1KD tx: kills HT-1080 cells with IDH1 knockdown; HT-1080 IDH1 knockdown viability, ATP luminescence, 48 h; AID 686971; actives 2% (n = 360,000); Potency, µM (titrated, usually from 46.1 µM), inactives show top-dose activity, negative = toxicity, most hits filed as cytotoxic;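 further: potency means the concentration at half of the fitted maximal effect; 0% = DMSO wells and -100% = cell-free medium wells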
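Luminescent ATP read-out (CellTiter-Glo, 10 min at room temperature) after 48 h compound exposure at 37 °C gave viability of IDH1-knockdown HT-1080 cells. Activity was normalised to DMSO and cell-free wells, then fitted as concentration-response curves.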
HT1080-NT tox: kills 2HG-producing HT-1080-NT fibrosarcoma cells; AID 686970; actives 1.6% (n = 360,000); Potency, µM (series often up to 46.1 µM), for the others: at the highest dose activity, negative = less viability, most hits filed as cytotoxic; HT-1080-NT fibrosarcoma viability, CellTiter-Glo ATP luminescence, 48 h;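 further: NT is the 2HG producing partner of a matched IDH1 knockdown line; potency means the concentration at half of the fitted maximal effect; 0% = DMSO-treated cells and -100% = media-only wells without cells; nearly all actives have a fitted effect of over 55% in size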
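HT-1080-NT fibrosarcoma cells (2HG-overproducing), 750 cells/well in RPMI with 5% FBS, dosed after 2 h and incubated 48 h at 37C. CellTiter-Glo luminescence normalized to DMSO and no-cell wells; concentration-response curves fitted and classed.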
Numbers without * were called inactive; ? = inconclusive; . = not tested or not shown. Unless noted, the call rests on the fitted dose curve; in most records, active means well fitted curve in the direction sought with a large enough effect; inconclusive means small, poorly fitted or top-dose-only effect, or another doubt; inactive means no such curve, though single readings can be large; an effect the other way counts as inactive or inconclusive.

SMILES | Giardia kill | IL1B secr inh | HepG2 tox | TGFb inhibitor | HT1080 IDH1KD tx | HT1080-NT tox
Cc1ccc(N2C(=O)C(CC(=O)Nc3ccc(F)cc3)N(Cc3ccc4c(c3)OCO4)C2=O)cc1 (stereo not given) | . | . | -3% | -3% | . | .
O=C(CCN1C(=O)/C(=C\c2ccccc2Cl)SC1=S)N1CCN(c2ccccc2)CC1 | -8 | -107* | -7% | 12% | 19% | 2%
Cc1cccc2cc(CN(CCN(C)C)C(=S)NCc3ccco3)c(=O)[nH]c12 | -4 | -13 | -37% | ? | -6% | -5%
CC(C)C(=O)N1CCN(c2ccc(NC(=O)c3cccs3)cc2Cl)CC1 | -8 | -83* | -30% | -14% | -11% | -16%
CCCn1c(SCC(N)=O)nc2c(c1=O)C1(CCCC1)Cc1ccccc1-2 | 10 | -58* | 3% | 22% | 7% | 1%
CCS(=O)(=O)c1ccc(O)c(NC(=O)Nc2ccc(C(C)(C)C)cc2)c1 | 3 | -88* | -29% | -24% | ? | ?
Cn1nc(C(F)(F)F)c2cc(C(=O)NC3CC3)sc21 | -18 | -1 | 6% | -3% | 14% | 14%
Nc1ccn([C@@H]2O[C@H](C(=O)N3CCCN(Cc4cccs4)CC3)[C@@H](O)[C@H]2O)c(=O)n1 | . | 6 | -16% | -4% | 5% | 1%
COc1ccc(COc2cc(-c3cccc(OC)c3)nc3ccc(NC(=O)c4ccc(OC)cc4)cc23)cc1 | -2 | 80 | 18% | ? | 4.6µM* | 5.2µM*
CC(=O)N(C)c1ccc(N2CCOCC2)c2c1C(=O)c1ccccc1C2=O | 26 | 27 | -48% | ? | -9% | 2%
Cc1cc(C)cc(NC(=O)N2CCCN(Cc3c(F)cccc3Cl)CC2)c1 | -8 | ? | 10% | 1% | -1% | -3%
Cc1cc(F)ccc1S(=O)(=O)N1CCCOC1CNC(=O)C(=O)NCC(C)C (stereo not given) | -3 | -1 | -17% | 12% | -1% | 5%
CCOC(=O)c1ccc(S(=O)(=O)N2CCC(C(=O)OCC)CC2)cc1 | -4 | 8 | -3% | 1% | ? | 8%
O=C(CCCN1CCN(c2ccccc2)CC1)c1ccc(F)cc1 | . | 2 | -2% | 20% | -12% | 1%
Cc1cc(Nc2ccc(C)c(C)c2)c2ccccc2n1 | 11 | . | -16% | ? | 16µM* | ?
CCC(C)(C)n1nnnc1C(c1cc2cccc(C)c2[nH]c1=O)N1CCCC1 (stereo not given) | -9 | -16 | -26% | -1% | 2% | -6%
Nc1nonc1-n1nnc(C(=O)N/N=C/c2cc(Br)cs2)c1-c1ccccc1 | 11 | -92* | -7% | ? | ? | -17%
COc1cccc(CNc2nc3cc(-c4ccccc4)sc3c(=O)n2C)c1 | . | -23 | -15% | ? | -20% | ?
Cc1cccc(Nc2nc(-c3cccs3)cs2)n1 | -11 | -15 | -19% | 13µM* | -28% | -18%
NS(=O)(=O)c1ccc(Sc2ccc3ccccc3c2)nc1 | 30 | -88* | -56% | ? | -23% | -24%
Cc1ccc(C(=O)N/C(=C\c2ccc([N+](=O)[O-])cc2)C(=O)NCCc2ccccc2)cc1 | -1 | 10 | -34% | -24% | 11µM* | ?
